Screens deposited in PubChem BioAssay by several laboratories.
BJeLR viability = BJeLR cell viability loss | BJeLR (HRASV12) viability, CellTiter-Glo ATP luminescence, 48 h | inhibition, % (concentration not given with the values) | 300,000 tested, 0.17% active; in the data active = inhibition above about 50%; inconclusive = no clear call, values can overlap the other calls
Anthrax LF inh2 = blocks Bacillus anthracis lethal factor protease; P15917; multiplex microsphere protease cleavage assay, LF; inhibition, % at 10 µM; 360,000 tested, 0.12% active; AID 588501
SARS 3CLpro inh = SARS-CoV 3CLpro protease inhibition. recombinant SARS-CoV 3CLpro, quenched FRET peptide cleavage. inhibition, % at 6 µM. 290,000 tested, 0.14% active. AID 1706; in the data active = inhibition above about 12%
BoNT A protease = BoNT A light chain protease inhibition; multiplex microsphere protease substrate cleavage, flow cytometry; inhibition, % at 10 µM; 360,000 tested, 0.17% active
BoNT F protease = inhibitors of Botulinum neurotoxin F light chain protease | Multiplex microsphere protease cleavage assay, flow cytometry | inhibition, % at 10 µM | 360,000 tested, 0.22% active | AID 588497; in the data active = inhibition above about 35%, passing the limit was not always enough; inconclusive = no clear call, values can overlap the other calls
Autofluor counter = flagged as autofluorescent in microsphere protease counterscreen | compound autofluorescence counterscreen, microsphere flow cytometry; active compounds read high | fluorescence intensity (no concentration beside the values) | 360,000 tested, 3.1% active | AID 624483; in the data active = fluorescence intensity above about 16000; inconclusive = no clear call, values can overlap the other calls
Of the large screens only hits and unclear results are named; the others gave an inactive call. This is a sample that favours compounds with a hit; in the whole collection about 3.6% have one here. Cut-off read from the data, not from the text of the source, unless noted: active = inhibition above about 30%; inconclusive = no clear call, values can overlap the other calls; inactive = below that.

Cc1onc(-c2ccccc2Cl)c1C(=O)N1CC(C)CC(C)C1 (configuration not stated)	none
CCOc1ccc(NC(=O)c2ccc(F)c(S(=O)(=O)N3CCCC3)c2)cc1	none (no result: BJeLR viability, SARS 3CLpro inh)
CC(C)[C@H](NC(N)=O)C(=O)Nc1cccc(S(=O)(=O)NC2=NCCCCC2)c1	none (no result: BJeLR viability, SARS 3CLpro inh)
CCN1CNC(=S)N(c2cc(C)ccc2C)C1	BoNT A protease inconclusive, Autofluor counter 21089
COc1ccccc1CN1CCc2c([nH]c3ccccc23)C1	none
CS(=O)(=O)N1CCC(C(=O)Nc2cccc(C(F)(F)F)c2)CC1	none
Cc1ccc(NC(=O)c2ccc(-n3cccn3)c([N+](=O)[O-])c2)cc1	Autofluor counter 16419
Cc1ccc(-n2c(CCC(=O)O)ccc2-c2cccs2)cc1	Autofluor counter 23564
COc1cnn(-c2cccc(Cl)c2)c(=O)c1Cl	none (no result: SARS 3CLpro inh)
Cn1nc(C(F)(F)F)c(/C=N/OC(=O)c2ccccc2Cl)c1SCc1ccccc1Cl	Autofluor counter 22148
c1ccc(-c2ccc(C3=Nn4c(nnc4-c4cc(-c5ccccc5)n[nH]4)SC3)cc2)cc1	Autofluor counter 18459
O=c1oc2cc(O)ccc2cc1-c1nc2c(s1)CCc1ccccc1-2	BoNT A protease 47 (no result: BJeLR viability)
Cc1ccc(NC2=NC(c3ccc(O)cc3)n3c(nc(C)cc3=O)N2)cc1 (configuration not stated)	BoNT A protease inconclusive, Autofluor counter 22829
CC1Cc2ccccc2N1C1=CC(=O)CCC1 (configuration not stated)	none
CCOc1ccc(OCc2cccc(C(=O)O)c2)cc1	BJeLR viability 55, Autofluor counter 22901 (no result: SARS 3CLpro inh)
O=C(CCl)Nc1cc(SCC(O)CO)cc([N+](=O)[O-])c1 (configuration not stated)	BJeLR viability 81.0
CCCCCCN=CC1=C(O)CC(C)(C)CC1=O	none
O=C1C(=O)c2ccc(-c3ccccc3)cc2-c2ccccc21	BJeLR viability 110, Autofluor counter 16446
CCCN1C(C)C(C(=O)OCC)=CN(Cc2cccc(I)c2)S1(=O)=O (configuration not stated)	none (no result: BJeLR viability, SARS 3CLpro inh)
O=C(OCC#CCSc1nnc(-c2ccccc2)o1)c1cccs1	Autofluor counter 17034
Cc1nnc(SCC(=O)N2CCOCC2)s1	BoNT A protease inconclusive, Autofluor counter 19625
Cc1cccc(CCNC(=O)COc2cc(=O)n(C)c3ccccc23)c1	none
O=C(NCc1cccc(Cl)c1)c1ccco1	Autofluor counter 22733
COc1cc(/C=C/C(=O)/C=C(O)/C=C/c2ccc(O)c(OC)c2)ccc1O	BoNT A protease 32 (no result: BJeLR viability, SARS 3CLpro inh)
Cc1ccccc1NC(=O)Cc1nc(COC(=O)C(NC(=O)c2ccccc2C)C(C)C)cs1 (configuration not stated)	none (no result: BJeLR viability, SARS 3CLpro inh)
COC(=O)C1=C(C)N=C2SCCC(=O)N2C1c1cccs1 (configuration not stated)	none
Cc1nn(Cc2c(F)c(F)c(F)c(F)c2F)c(C)c1NC(=O)c1ccc(COc2ccccc2Cl)o1	Autofluor counter 19196
COc1ccc(NC(=O)c2ccc(S(=O)(=O)N3CC(C)OC(C)C3)cc2)cc1 (configuration not stated)	none (no result: BJeLR viability, SARS 3CLpro inh)
CCOC(CNC(=O)c1ccc2c(c1)nc(C)n2-c1cccc(F)c1)OCC	Autofluor counter 23358
CC(C)Oc1ccc(C2CC(=O)N(c3cccc(Br)c3)C2=O)cc1 (configuration not stated)	none
Cc1c(C2N3CC4(C)CN2CC(C)(C3)C4=O)c2ccccc2n1C (configuration not stated)	Autofluor counter 22039
COc1ccccc1N(C(=O)c1snc(C(N)=O)c1N)C(C(=O)NC1CCCC1)c1ccco1 (configuration not stated)	Autofluor counter 23621
O=C(NCCN1CCOCC1)c1ccc2c(c1)N(Cc1ccc(F)cc1)C(=O)CS2	none
CCC(C)(C(=O)NC1CCCC1)N(C(=O)c1cnccn1)c1c(C)n(C)n(-c2ccccc2)c1=O (configuration not stated)	BoNT A protease inconclusive, Autofluor counter 21671
COc1ccccc1C(=O)N1[C@@H](C(C)C)COc2cc(Br)ccc2S1(=O)=O	none (no result: BJeLR viability, SARS 3CLpro inh)
Cc1[nH]c(=O)[nH]c1C(=O)CCCCC(=O)OCC(=O)Nc1ccccn1	BoNT F protease 69.9
Cc1cc(Nc2ncc(Cl)cc2Cl)n(-c2ccccc2)n1	none
CN1CCN(S(=O)(=O)Cc2ccc(Cl)cc2)CC1	Anthrax LF inh2 inconclusive, BoNT F protease 35.6
O=C(NCC1OCCc2ccccc21)c1cc(COc2c(F)cccc2F)on1 (configuration not stated)	none
CCC(C)(C(=O)NC1CCCCC1)N(C(=O)c1cnccn1)c1c(C)n(C)n(-c2ccccc2)c1=O (configuration not stated)	BoNT A protease inconclusive, Autofluor counter 21469
CCN(CC)S(=O)(=O)c1ccc(N/N=C/c2cc(OC)c(OC)cc2OC)nc1	none
Cc1cc(NC(=O)CSc2nc3c(cc2C#N)CCC3)no1	none
CCOc1ccccc1Nc1nnc(C)c(=O)[nH]1	none
CCCCCNC(=O)c1cc(S(=O)(=O)N2CCCCC2)ccc1F	BoNT A protease inconclusive, Autofluor counter 23121
COc1ccc(C2C=C(c3ccc(Br)s3)Nc3ncnn32)cc1OC (configuration not stated)	none (no result: Anthrax LF inh2, BoNT A protease, BoNT F protease, Autofluor counter)
COc1ccc(-n2nnnc2SCC(=O)Nc2nnn(C)n2)cc1	Autofluor counter 22244
CC(C)CN(C(=O)CCNC(=O)c1ccccc1Cl)C1CCS(=O)(=O)C1 (configuration not stated)	none (no result: BJeLR viability, SARS 3CLpro inh)
CSCCC(NC(=O)COc1ccccc1)C(=O)N1CC(C)OC(C)C1 (configuration not stated)	none (no result: BJeLR viability, SARS 3CLpro inh)
NS(=O)(=O)c1ccc(CCNC(=O)c2cccnc2)cc1	Autofluor counter 20577
COc1ccccc1-c1ccc([C@@H]2C[C@H]3[C@H](CON3C)CN2C(=O)c2ccco2)cc1	none (no result: BJeLR viability, SARS 3CLpro inh)
Cc1cc(Br)ccc1OCCCCNCCO	Autofluor counter 21727
Cc1ccc(C)n1-c1ccc(C(=O)N2CCOCC2)cc1	BoNT A protease inconclusive, Autofluor counter 22385
O=C1CN(C(=O)CSc2nnnn2-c2ccc(Cl)cc2)c2ccccc2N1	BoNT A protease inconclusive, Autofluor counter 21884
COc1ccc(C=NCCC2(O)CC(C)N(C)CC2C)cc1 (configuration not stated)	BoNT F protease 54
COc1cc([C@@H]2c3cc4c(cc3[C@@H](OC)[C@H]3COC(=O)[C@H]23)OCO4)cc(OC)c1O	none (no result: SARS 3CLpro inh)
CC(=O)Nc1nc(SCc2ccc(Cl)cc2Cl)n[nH]1	BoNT A protease inconclusive, Autofluor counter 19910
O=C(NCCCN1CCCC1=O)NC1CCCCC1	none
CN(C)C(=O)c1ccc(NC(=O)COc2ccc([N+](=O)[O-])cc2)cc1	none
Cc1ccc(-c2nnc(SCC(=O)O)n2N)cc1	BoNT A protease inconclusive, Autofluor counter 22439
Cc1cc(N2CCN(S(=O)(=O)c3ccc4c(c3)OCCO4)CC2)n2ncnc2n1	Autofluor counter 23595
C#CCn1cc[n+](CC(=O)N(C)C)c1	none
COC(=O)C1=C(C)N=C2SCCC(=O)N2C1c1ccc(C(=O)OC)cc1 (configuration not stated)	Autofluor counter 24822
CCS(=O)(=O)n1nc(-c2ccco2)nc1SC	none
Cc1cccn2c(=O)c3cc(C#N)c(=O)n(-c4c(C)n(C)n(-c5ccccc5)c4=O)c3nc12	none
Cc1c(C(=O)Nc2nnc(C(F)(F)F)s2)oc2ccccc12	Autofluor counter 23455 (no result: SARS 3CLpro inh)
O=C1NC(=O)[C@]2(Cc3ccccc3N3CCN(c4ccccc4)CC32)C(=O)N1c1ccccc1 (some centres not stated)	Autofluor counter 24028
COc1cc(/C=C/C(=O)c2ccc(Cl)s2)cc(OC)c1O	BoNT A protease inconclusive, Autofluor counter 21357
Oc1c(C=C2N=c3ccccc3=N2)sc(=S)n1C1CCCC1	Anthrax LF inh2 39, BoNT A protease 70
